{"source": "PubChem BioAssay AID1159580", "about": "(chemical genetic matrix, 2015)", "test": "chemical genetic growth profiling, strain panel (AID 1159580);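 further: tested at 20 µM; growth read once vehicle control cultures reached saturation at 30 °C; 1 = growth at the plate median or of vehicle wells; lower values mean less growth of the strain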", "conditions": "S. cerevisiae deletion strains, growth OD", "key": {"[1]": {"conditions": "locus YAL040C, strain CLN3, hits give low values"}, "[2]": {"conditions": "locus YDR363W, strain ESC2, hits give low values"}, "[3]": {"conditions": "locus YER002W, strain NOP16, hits give low values"}, "[4]": {"conditions": "locus YGR078C, strain PAC10, hits give low values"}, "[5]": {"conditions": "locus YMR263W, strain SAP30, hits give low values"}, "[6]": {"conditions": "locus YMR307W, strain GAS1, hits give low values"}, "[7]": {"conditions": "locus YNL153C, strain GIM3, hits give low values"}, "[8]": {"conditions": "locus YNL175C, strain NOP13, hits give low values"}, "[9]": {"conditions": "locus YNL197C, strain WHI3, hits give low values"}, "[10]": {"conditions": "locus YNL224C, strain SQS1, hits give low values"}, "[11]": {"conditions": "locus YOR083W, strain WHI5 (second series), hits give low values"}, "[12]": {"conditions": "locus YPL241C, strain CIN2, hits give low values"}}, "note": "In all, about 5,500 compounds went through this assay and about 2,000 (36%) were called active. About 18% were inconclusive and are not listed. Some of the results follow. Values without a mark were called inactive. No stated cut-off is given here; in the data, active means normalized growth mostly below about 0.91 (no sharp cut-off); inconclusive means no clear call, values can overlap the other calls; inactive means mostly above about 0.92."}
{"smiles": "Cc1nc2c(OCc3ccccc3)cccn2c1CC#N", "values": [{"measurement": "normalized growth", "setting": "[1]", "result": 0.99}, {"measurement": "normalized growth", "setting": "locus YCL061C, strain MRC1 (second series), hits give low values", "result": 0.996}, {"measurement": "normalized growth", "setting": "[2]", "result": 0.987}, {"measurement": "normalized growth", "setting": "[3]", "result": 0.991}, {"measurement": "normalized growth", "setting": "[4]", "result": 0.996}, {"measurement": "normalized growth", "setting": "[5]", "result": 1}, {"measurement": "normalized growth", "setting": "[6]", "result": 0.974}, {"measurement": "normalized growth", "setting": "[7]", "result": 0.994}, {"measurement": "normalized growth", "setting": "[8]", "result": 0.991}, {"measurement": "normalized growth", "setting": "[9]", "result": 1}, {"measurement": "normalized growth", "setting": "[10]", "result": 0.995}, {"measurement": "normalized growth", "setting": "locus YNL322C, strain KRE1, hits give low values", "result": 1.01}, {"measurement": "normalized growth", "setting": "[11]", "result": 0.97}, {"measurement": "normalized growth", "setting": "[12]", "result": 1}]}
{"smiles": "Cc1cc(NC(=O)Nc2ccc3c(ccn3C)c2)sn1", "values": [{"measurement": "normalized growth", "setting": "[1]", "result": 0.993}, {"measurement": "normalized growth", "setting": "[2]", "result": 1.02}, {"measurement": "normalized growth", "setting": "[3]", "result": 0.992}, {"measurement": "normalized growth", "setting": "[4]", "result": 0.999}, {"measurement": "normalized growth", "setting": "locus YGR229C, strain SMI1, hits give low values", "result": 1}, {"measurement": "normalized growth", "setting": "locus YJR075W, strain HOC1, hits give low values", "result": 1}, {"measurement": "normalized growth", "setting": "[5]", "result": 0.968}, {"measurement": "normalized growth", "setting": "[6]", "result": 0.996}, {"measurement": "normalized growth", "setting": "[7]", "result": 1.04}, {"measurement": "normalized growth", "setting": "[8]", "result": 1.02}, {"measurement": "normalized growth", "setting": "[9]", "result": 0.983}, {"measurement": "normalized growth", "setting": "[10]", "result": 0.996}, {"measurement": "normalized growth", "setting": "[11]", "result": 1.01}, {"measurement": "normalized growth", "setting": "[12]", "result": 0.992}]}
{"smiles": "C/C(=N/Nc1nc(C(C)(C)C)cs1)c1ccc(Cl)c(Cl)c1", "values": [{"measurement": "normalized growth", "setting": "locus YAR019C, strain CDC15, hits give low values", "result": 0.986}, {"measurement": "normalized growth", "setting": "locus YBL105C, strain PKC1, hits give low values", "result": 0.983}, {"measurement": "normalized growth", "setting": "locus YBR135W, strain CKS1, hits give low values", "result": 0.994}, {"measurement": "normalized growth", "setting": "locus YBR136W, strain MEC1, hits give low values", "result": 0.99}, {"measurement": "normalized growth", "setting": "locus YBR160W, strain CDC28, hits give low values", "result": 0.987}, {"measurement": "normalized growth", "setting": "locus YDL017W, strain CDC7, hits give low values", "result": 0.981}, {"measurement": "normalized growth", "setting": "locus YDL028C, strain MPS1, hits give low values", "result": 0.996}, {"measurement": "normalized growth", "setting": "locus YDL101C, strain DUN1, hits give low values", "result": 0.981}, {"measurement": "normalized growth", "setting": "locus YDL108W, strain KIN28, hits give low values", "result": 0.994}, {"measurement": "normalized growth", "setting": "locus YDL132W, strain cdc53, hits give low values", "result": 0.99}, {"measurement": "normalized growth", "setting": "locus YDL214C, strain PRR2, hits give low values", "result": 0.919}, {"measurement": "normalized growth", "setting": "locus YDR052C, strain DBF4, hits give low values", "result": 0.977}, {"measurement": "normalized growth", "setting": "locus YDR054C, strain cdc34, hits give low values", "result": 0.978}, {"measurement": "normalized growth", "setting": "locus YDR226W, strain ADK1, hits give low values", "result": 0.973}, {"measurement": "normalized growth", "setting": "locus YDR477W, strain SNF1, hits give low values", "result": 0.944}, {"measurement": "normalized growth", "setting": "locus YER123W, strain YCK3, hits give low values", "result": 0.844}, {"measurement": "normalized growth", "setting": "locus YER133W, strain GLC7, hits give low values", "result": 0.943}, {"measurement": "normalized growth", "setting": "locus YFL009W, strain cdc4, hits give low values", "result": 0.987}, {"measurement": "normalized growth", "setting": "locus YFL029C, strain CAK1, hits give low values", "result": 0.981}, {"measurement": "normalized growth", "setting": "locus YFR003C, strain YPI1, hits give low values", "result": 0.985}, {"measurement": "normalized growth", "setting": "locus YFR019W, strain FAB1, hits give low values", "result": 0.91}, {"measurement": "normalized growth", "setting": "locus YFR028C, strain CDC14, hits give low values", "result": 0.994}, {"measurement": "normalized growth", "setting": "locus YGR040W, strain KSS1, hits give low values", "result": 0.945}, {"measurement": "normalized growth", "setting": "locus YGR052W, strain FMP48, hits give low values", "result": 0.932}, {"measurement": "normalized growth", "setting": "locus YGR092W, strain DBF2, hits give low values", "result": 0.923}, {"measurement": "normalized growth", "setting": "locus YHR030C, strain SLT2, hits give low values", "result": "0.753 (active)"}, {"measurement": "normalized growth", "setting": "locus YHR079C, strain IRE1, hits give low values", "result": 0.759}, {"measurement": "normalized growth", "setting": "locus YHR082C, strain KSP1, hits give low values", "result": 0.965}, {"measurement": "normalized growth", "setting": "locus YHR205W, strain SCH9, hits give low values", "result": 0.953}, {"measurement": "normalized growth", "setting": "locus YIL147C, strain SLN1, hits give low values", "result": 0.993}, {"measurement": "normalized growth", "setting": "locus YJL095W, strain BCK1, hits give low values", "result": 0.839}, {"measurement": "normalized growth", "setting": "locus YJL128C, strain PBS2, hits give low values", "result": 0.954}, {"measurement": "normalized growth", "setting": "locus YJL157C, strain FAR1, hits give low values", "result": 0.889}, {"measurement": "normalized growth", "setting": "locus YJR016C, strain ILV3, hits give low values", "result": 0.993}, {"measurement": "normalized growth", "setting": "locus YJR066W, strain TOR1 (second series), hits give low values", "result": 0.835}, {"measurement": "normalized growth", "setting": "locus YJR066W, strain TOR1, hits give low values", "result": 0.891}, {"measurement": "normalized growth", "setting": "locus YKL048C, strain ELM1, hits give low values", "result": 0.97}, {"measurement": "normalized growth", "setting": "locus YKL067W, strain YNK1, hits give low values", "result": 0.949}, {"measurement": "normalized growth", "setting": "locus YKL101W, strain HSL1, hits give low values", "result": 0.98}, {"measurement": "normalized growth", "setting": "locus YKL193C, strain SDS22, hits give low values", "result": 0.991}, {"measurement": "normalized growth", "setting": "locus YKL203C, strain TOR2, hits give low values", "result": 0.969}, {"measurement": "normalized growth", "setting": "locus YLR113W, strain HOG1, hits give low values", "result": "0.803 (active)"}, {"measurement": "normalized growth", "setting": "locus YLR133W, strain CKI1, hits give low values", "result": 0.933}, {"measurement": "normalized growth", "setting": "locus YLR403W, strain SFP1, hits give low values", "result": 0.908}, {"measurement": "normalized growth", "setting": "locus YML070W, strain DAK1, hits give low values", "result": 0.916}, {"measurement": "normalized growth", "setting": "locus YMR001C, strain CDC5, hits give low values", "result": 0.983}, {"measurement": "normalized growth", "setting": "locus YMR205C, strain PFK2 (second series), hits give low values", "result": 0.97}, {"measurement": "normalized growth", "setting": "locus YMR277W, strain FCP1, hits give low values", "result": 0.986}, {"measurement": "normalized growth", "setting": "locus YNL006W, strain LST8, hits give low values", "result": 0.986}, {"measurement": "normalized growth", "setting": "locus YNL020C, strain ARK1, hits give low values", "result": 0.917}, {"measurement": "normalized growth", "setting": "locus YNL161W, strain CBK1, hits give low values", "result": 0.99}, {"measurement": "normalized growth", "setting": "locus YNL183C, strain NPR1, hits give low values", "result": 0.92}, {"measurement": "normalized growth", "setting": "locus YNL207W, strain RIO2, hits give low values", "result": 0.976}, {"measurement": "normalized growth", "setting": "locus YNL222W, strain SSU72, hits give low values", "result": 0.987}, {"measurement": "normalized growth", "setting": "locus YNL307C, strain MCK1 (second series), hits give low values", "result": 0.899}, {"measurement": "normalized growth", "setting": "locus YOL078W, strain AVO1, hits give low values", "result": 0.989}, {"measurement": "normalized growth", "setting": "locus YOL136C, strain PFK27, hits give low values", "result": 0.871}, {"measurement": "normalized growth", "setting": "locus YOR061W, strain CKA2, hits give low values", "result": 0.943}, {"measurement": "normalized growth", "setting": "locus YOR119C, strain RIO1, hits give low values", "result": 1}, {"measurement": "normalized growth", "setting": "locus YOR231W, strain MKK1, hits give low values", "result": 0.792}, {"measurement": "normalized growth", "setting": "locus YOR329C, strain SCD5, hits give low values", "result": 0.981}, {"measurement": "normalized growth", "setting": "locus YPL031C, strain PHO85, hits give low values", "result": 0.903}, {"measurement": "normalized growth", "setting": "locus YPL153C, strain RAD53, hits give low values", "result": 0.932}, {"measurement": "normalized growth", "setting": "locus YPL204W, strain HRR25, hits give low values", "result": 0.899}, {"measurement": "normalized growth", "setting": "locus YPL209C, strain IPL1, hits give low values", "result": 0.987}, {"measurement": "normalized growth", "setting": "locus YPL256C, strain CLN2, hits give low values", "result": "0.757 (active)"}, {"measurement": "normalized growth", "setting": "locus YPR025C, strain CCL1, hits give low values", "result": 0.992}, {"measurement": "normalized growth", "setting": "locus YPR106W, strain ISR1, hits give low values", "result": 0.983}, {"measurement": "normalized growth", "setting": "locus YPR111W, strain DBF20, hits give low values", "result": 0.974}, {"measurement": "normalized growth", "setting": "strain NNK1, hits give low values", "result": 0.974}, {"measurement": "normalized growth", "setting": "strain TSCII, hits give low values", "result": 0.989}]}
